Screening results (PubChem BioAssay)
Shown are actives, neighbours in structure and some others; about 3.1% of the full set was active somewhere.
MITF act – activators of MITF-driven TRPM1 promoter reporter, primary screen, cell-based, SK-MEL-5, luciferase, single point | SK-MEL-5 TRPM1-promoter luciferase, 24 h; % of positive control, neutral wells = 0 | activation, % at 12.5 µM | 300,000 compounds, 0.75% hits | AID 588334, 2011;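 active means mean activation of at least 80% with every replicate also reaching 80%; inconclusive means mean reaches 80% but some replicate falls short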;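 further: 0% = neutral control wells and 100% = parthenolide positive control wells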
Wnt act – Wnt/beta-catenin pathway activators, primary screen, cell-based, plate reader, single point. Wnt/beta-catenin reporter cell assay, activator. activation, % at 9.35 µM. 300,000 compounds, 1.2% hits; in the data active means activation above about 30%, passing the limit was not always enough; inconclusive means no clear call, values can overlap the other calls;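 further: 0% = neutral control wells and 100% = positive control wells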
C2C12 statin – suppressors of statin myotoxicity in C2C12 myotubes, primary screen, cell-based, single point, plate reader | 330,000 compounds, 0.78% hits | rescue of ATP level, % at 7.49 µM | C2C12 myotubes + simvastatin, ATP luminescence, 48 h; scaled: DMSO 0, geranylgeraniol control 100;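 active means mean ATP rescue above about 67%, or every replicate alone reaching that limit, limit read from the data, passing the limit was not always enough; inconclusive means no clear call, values can overlap the other calls; inactive means mean under the limit and some replicate under it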;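 further: myotubes were challenged with 10 µM simvastatin during compound exposure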
Rtt109 Vps75 – inhibitors of C. albicans Rtt109/Vps75 HAT, primary screen, biochemical, ThioGlo CoA-SH fluorescence, plate reader. 330,000 compounds, 0.16% hits. inhibition, % at 34.9 µM. purified Rtt109/Vps75, 4 h. Histone acetyltransferase RTT109 (Candida albicans (strain SC5314 / ATCC MYA-2876)), …;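 active means inhibition of at least 50% in every replicate; inconclusive means best replicate reaches 50% inhibition but some replicates fall short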
Target sequence (Q5AAJ8 whole entry, looked up): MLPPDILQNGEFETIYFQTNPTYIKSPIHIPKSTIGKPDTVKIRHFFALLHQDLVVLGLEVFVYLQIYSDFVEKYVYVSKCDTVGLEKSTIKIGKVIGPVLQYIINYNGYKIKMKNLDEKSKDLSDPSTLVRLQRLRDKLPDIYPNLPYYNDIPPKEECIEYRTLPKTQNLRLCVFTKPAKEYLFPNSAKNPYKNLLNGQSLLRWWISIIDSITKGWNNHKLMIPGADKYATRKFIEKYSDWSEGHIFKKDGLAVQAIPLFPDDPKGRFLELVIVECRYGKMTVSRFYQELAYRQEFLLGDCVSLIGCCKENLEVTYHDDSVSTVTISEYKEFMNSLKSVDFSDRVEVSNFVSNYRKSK
esBAF inh – Bmi1 luciferase reporter increase in mESCs, primary screen, esBAF inhibitor project, mouse ES cells, Bmi1 luciferase knock-in, single point. 24 h; 100% = twice the neutral-well signal. reporter increase, % at 12.5 µM. 350,000 compounds, 2% hits. AID 602393, 2012; in the data active means activation above about 40%; inconclusive means no clear call, values can overlap the other calls;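 further: 0% = median of the plate's neutral control wells and 100% = double that signal; a rise in the Bmi1 reporter signal indicates esBAF inhibition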
* hit, by the source's call; ? = inconclusive; . = not tested or not shown.

SMILES	MITF act	Wnt act	C2C12 statin	Rtt109 Vps75	esBAF inh
O=C(CSc1nc2ccccc2c(=O)n1CC1CCCO1)Nc1ccccc1 (stereo not given)	3.1	-1.9	5.4	22.9	-2.9
CC(=O)c1ccc(NC(=O)c2cccc(S(=O)(=O)N3CCN(C)CC3)c2)cc1	73.6	5.9	1.2	0.5	57.7*
COc1ccc(S(=O)(=O)N2C[C@@H](O)COC[C@@H]3O[C@H](CC(=O)N(C)C)CC[C@H]32)cc1	.	.	-18.2	.	-0.3
C[C@@H]1CN([C@H](C)CO)C(=O)c2cccc(NC(=O)c3ccc(-c4nccs4)cc3)c2O[C@@H]1CN(C)Cc1ccc(C(F)(F)F)cc1	.	.	41.3	.	-3.0
CCNC(=O)[C@H]1[C@H](CO)[C@H]2Cn3c(ccc(-c4cccc(F)c4)c3=O)[C@@H]1N2C(C)=O	.	.	-2.7	.	-0.3
CCN(C(=O)c1nn(-c2ccc(OC)cc2)c(=O)c2c1c1ccccc1n2C)c1ccc(OC)cc1	-3.0	-4.7	107.2*	.	0.6
CCCC#Cc1cnc2c(c1)C(=O)N([C@H](C)CO)C[C@H](C)[C@H](CN(C)C(=O)CN1CCOCC1)O2	.	.	4.0	.	3.7
Cc1ccc(C(=O)c2coc3c2C(=O)C(=O)c2ccccc2-3)cc1	71.3	.	-3.6	2.0	41.9*
C[C@@H]1CN([C@@H](C)CO)C(=O)c2cc(NS(C)(=O)=O)ccc2O[C@@H](C)CCCCO[C@H]1CN(C)Cc1ccccc1	.	.	36.3	.	-5.0
O=c1c(-c2ccc3c(c2)OCCO3)coc2cc(OC3OC(CO)C(O)C(O)C3O)ccc12 (stereo not given)	93.8*	41.5*	.	-4.8	-3.8
Clc1ccccc1OCCn1nnc2ccccc21	81.1*	18.8	22.9	9.4	63.0*
CO[C@H]1CN(C)C(=O)c2ccc(NS(=O)(=O)c3ccccc3)cc2OC[C@H](C)N(C)C[C@H]1C	.	.	-2.9	.	3.7
O=C(Nc1ccccc1F)N1C[C@@H]2[C@H](c3ccccc31)[C@@H](CO)N2C(=O)Cc1ccccc1	.	.	12.5	.	13.6
Cc1cccc(OCCC(=O)Nc2ccc(S(=O)(=O)N3CCCC3)cc2)c1	3.8	-2.5	109.0*	7.0	0.0
O=C(COc1ccccc1)N1CCN(S(=O)(=O)c2cccs2)CC1	-5.7	.	37.9	-9.4	-2.1
CCCn1cnc2c(SCc3ccccc3Cl)nc(N)nc21	7.7	-4.4	0.7	-4.6	48.0*
COc1ccc(NC(=O)Nc2ccc3c(c2)C(=O)N([C@H](C)CO)C[C@@H](C)[C@@H](CN(C)S(=O)(=O)c2ccc(Cl)cc2)OCCCC[C@H](C)O3)cc1	.	.	.	.	1.3
Cc1ccc(C(=O)/C=C/Nc2ccccc2C(N)=O)cc1	0.9	38.6*	-20.6	-3.6	-1.5
CN1CCN(c2ccc([N+](=O)[O-])c(-n3nc(-c4ccccc4)c4ccccc4c3=O)c2)CC1	6.2	-1.3	80.0*	11.1	1.2
COc1cc(/C=C(/C(=O)c2cccs2)c2nc3ccccc3[nH]2)cc(OC)c1O	.	.	119.5*	-3.6	100.9*
CC(C)Cc1nc2ccccc2[nH]1	-2.0	3.9	0.0	-14.5	-7.4
Cc1cc2c3c(c1)C1(SCC(=O)N1c1ccc(F)cc1)C(=O)N3C(C)(C)CC2C (stereo not given)	4.4	.	110.5*	14.0	-11.3
CC=Cc1ccc2n(c1=O)C[C@H]1[C@H](CO)[C@@H](C(=O)NCCC)[C@@H]2N1CC1CCCC1 (mixture of isomers)	.	.	14.3	.	1.9
O=C(CSc1ccccn1)Nc1ccc(NC(=O)CSc2ccccn2)cc1	-7.9	.	.	-6.5	.
C=CCn1c(=NC(=O)c2cccs2)sc2cccc(OC)c21	-2.4	0.6	7.4	-5.1	2.1
SMILES	MITF act	Wnt act	C2C12 statin	Rtt109 Vps75	esBAF inh
CCOC(=O)C1=NN(c2ccc(OC)cc2)C2C(=O)N(c3ccccc3OC)C(=O)C12 (stereo not given)	.	2.6	.	-1.8	.
C/C(=N/N=C/c1ccccc1O)c1ccccc1O	55.9	44.3*	21.6	2.6	48.5
Cc1cc(C)n2nc(C(=O)Nc3ccc(S(=O)(=O)N4CCCC4)cc3)nc2n1	-5.9	-1.5	8.3	-1.0	-3.7
O=C(Nc1ccccc1)c1ccc(Br)o1	42.4	12.9	-7.9	0.1	39.5
Fc1ccc(-c2nc3nc4ccccc4nc3n2Cc2ccco2)cc1	36.7	?	1.6	-2.2	64.0*
CC(=O)N(C)C[C@H]1Oc2cc(C#CC3CC3)ccc2S(=O)(=O)N([C@@H](C)CO)C[C@H]1C	.	.	-2.5	.	3.3
COCCNC(=O)C[C@H]1CC[C@@H]2[C@@H](COc3ccc(NC(=O)Cc4ccccc4)cc3C(=O)N2C)O1	.	.	-6.7	.	-7.5
O=C(Nc1ccc(N2CCCC2)c(Cl)c1)c1ccco1	48.1	40.8*	-21.8	.	13.6
Cc1nc(NC(=O)c2ccccc2)sc1C	.	4.0	-6.6	4.2	6.0
Cc1cc(NC(=O)COc2ccc(C)c(C)c2)no1	90.1*	7.6	1.0	1.6	-1.4
O=C(CCCc1c[nH]c2ccccc12)N1CCCCCC1	29.0	-1.0	15.9	1.2	60.4*
CC(C)OC(=O)Cn1nnc2c(cnn2-c2ccccc2)c1=O	41.3	.	-5.0	-2.4	46.9*
Cc1cccc(-c2cc3nc4c(c(N5CCOCC5)n3n2)CCCC4)c1	29.9	7.0	-95.5	20.5	7.5
O=C(Cc1ccccn1)NCC[C@@H]1CC[C@@H](NS(=O)(=O)c2ccc(F)cc2)[C@H](CO)O1	.	.	7.2	.	-1.8
CCCC(=O)Nc1ccc2c(c1)C(=O)N(C)[C@@H]1CC[C@@H](CC(=O)NCc3ccccc3)O[C@H]1CO2	.	.	-8.5	.	1.1
COC(=O)c1ccc(/C=C2/SC(=S)N(CCC(=O)N3CCOCC3)C2=O)cc1	-9.1	-1.1	71.2*	10.1	8.2
O=C(COc1ccccc1C(=O)c1cnn(-c2ccccc2)c1)Nc1ccc2ccccc2c1	113.6*	7.4	4.1	-5.2	82.3*
Cc1ccc(C2Nc3ccccc3-c3nc4ccccc4n32)o1 (stereo not given)	43.3	.	-42.2	-1.7	67.7*
CN(C)/C=N/C(=S)Nc1cc(Cl)cc(Cl)c1	-16.3	10.2	-81.9	-4.6	2.7
C[C@H]1CCCCO[C@H](CN(C)C(=O)c2ccncc2)[C@@H](C)CN([C@@H](C)CO)C(=O)c2cc(NS(C)(=O)=O)ccc2O1	.	.	.	.	-3.5
c1ccc(Oc2ncnc3ccccc23)cc1	1.4	-8.0	2.4	-0.3	9.2
Cc1ccc(NC(CC(=O)c2ccccc2)c2ccc(F)cc2)cc1 (stereo not given)	47.3	10.5	.	-5.3	.
COCC(=O)Nc1ccc2c(c1)C(=O)N(C)[C@H]1CC[C@@H](CC(=O)NCc3ccccc3Cl)O[C@@H]1CO2	.	.	-24.1	.	2.1
C=CCNC(=O)c1cccn1-c1ccsc1C(=O)OC	.	-1.6	90.6*	-5.2	1.9
CCCC(=O)N(c1ccc2oc(=O)sc2c1)S(=O)(=O)c1cccs1	5.2	-1.5	40.7	124.1*	-8.9
O=C(Nc1ccc(F)cc1)NC1CCCCCCC1	105.2*	12.4	-13.8	-4.6	59.1*
